# Assay results taken from PubChem BioAssay (EPA / NIEHS).
# Active and inactive are the calls of the source. The calls were made as follows, unless noted: active = hit-call score of the fitted dose curve at least 0.9, where 1 is the maximum; inactive = score below 0.9.
# Assay: CCTE_Deisenroth_H295R-HTRF_384WELL_ESTRADIOL: CCTE's H295R-HTRF Assay Evaluation of Estradiol Concentration, Deisenroth Lab (AID 2284361)
# Settings: actives raise or lower the signal
# Method in brief: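 H295R cells exposed 48 h to chemicals at 0.001 - 100 uM final (nine points, triplicate); estradiol in conditioned medium measured by HTRF immunoassay, fitted bidirectionally versus DMSO. Viability by CellTiter-Glo on same plates.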
Compound,AC50,outcome
Clc1ccccc1C(c1ccccc1)(c1ccccc1)n1ccnc1,0.129 µM (active),
CCCCOC(=O)c1ccc(O)cc1,54.3 µM (active),
CC(=O)N1CCN(c2ccc(OC[C@H]3CO[C@](Cn4ccnc4)(c4ccc(Cl)cc4Cl)O3)cc2)CC1,,inactive
O=c1c(-c2ccc(O)cc2)coc2cc(O)cc(O)c12,21.6 µM (active),

# Assay: CCTE_Deisenroth_H295R-HTRF_384WELL_TESTOSTERONE: CCTE's H295R-HTRF Assay Evaluation of Testosterone Concentration, Deisenroth Lab (AID 2284373)
# Settings: actives raise or lower the signal
# Method: CCTE_Deisenroth_H295R-HTRF_384WELL assay is a cell-based, multiplex-readout assay that uses H295R, a human adrenocortical carcinoma cell line, with measurements taken at 48 hours after chemical dosing in a 384-well microplateCCTE_Deisenroth_H295R-HTRF_384WELL_TESTOSTERONE is one of 3 assay components calculated in the CCTE_Deisenroth_H295R-HTRF_384WELL assay (2 hormones and 1 viability components). It is designed to make measurements of hormone induction, a form of inducible reporter, as detected with Homogenous Time Resolved Fluorescence immunoassay technology.This assay endpoint, CCTE_Deisenroth_H295R-HTRF_384WELL_TESTOSTERONE, was analyzed with bidirectional fitting relative to DMSO as the negative control and baseline of activity. Using a type of inducible reporter, gain or loss-of-signal activity using Homogenous Time Resolved Fluorescence technology was used to understand synthesis of testosterone in the H295R cell line at 48hr of chemical exposure. To generalize the intended target to other relatable targets, this assay endpoint is annotated to the steroid hormone intended target family, where the subfamily is androgens.
# (§1) Standard operating procedures for the cell culture medium, maintenance, expansion, and cryopreservation of the NCI-H295R adrenocortical carcinoma adherent cell line were adopted directly from guideline specifications7,13. The assay workflow follows a three-day protocol consistent with the paradigm defined in OECD TG 456 and U.S. EPA OCSPP Guideline 890.1550. On day 0, cells are plated in 384-well microplates and acclimated for 24 hours. On Day 1, test chemicals are dispensed into separate 384-well microplates in a nine-point 2X dilution series (0.002 - 200 uM). Without aspirating the growth medium on the assay plates, test chemical suspension is dispensed to achieve a final 1X nominal concentration. Each chemical is run in technical triplicate at a final dilution series of 0.001 - 100 uM. On Day 3, following a 48-hour incubation period with test chemical, the conditioned medium samples are collected and transferred to 384-well sample storage plates. HTRF direct immunoassay technology is employed to detect E2 and T analytes in H295R conditioned medium. HTRF assays for E2 and T are performed with matched conditioned medium samples according to the manufacturer's protocol. Fluorescent endpoint measurements are conducted with a microplate reader equipped with an HTRF-compatible filter set (ex: 320 (10) nM; em: 620 (10) and 665 (10) nM). A multiplexed cell viability assay is implemented on the same plates used for chemical testing using the Promega CellTiter-Glo 2.0 assay. […] After collecting conditioned medium samples on Day 3, the viability assay is immediately performed and luminescence readings measured on a microplate reader. […]
Compound,AC50,outcome
Clc1ccccc1C(c1ccccc1)(c1ccccc1)n1ccnc1,0.117 µM (active),
CCCCOC(=O)c1ccc(O)cc1,,inactive
CC(=O)N1CCN(c2ccc(OC[C@H]3CO[C@](Cn4ccnc4)(c4ccc(Cl)cc4Cl)O3)cc2)CC1,0.947 µM (active),
O=c1c(-c2ccc(O)cc2)coc2cc(O)cc(O)c12,6.78 µM (active),

# Assay: CCTE_Deisenroth_H295R-HTRF_384WELL_CTOX: Cytotoxicity Assessment in CCTE's H295R-HTRF Assay, Deisenroth Lab (AID 2284380; active = hit-call score of the fitted dose curve at least 0.9, where 1 is the maximum)
# Settings: not given
# Method: CCTE_Deisenroth_H295R-HTRF_384WELL assay is a cell-based, multiplex-readout assay that uses H295R, a human adrenocortical carcinoma cell line, with measurements taken at 48 hours after chemical dosing in a 384-well microplateCCTE_Deisenroth_H295R-HTRF_384WELL_CTOX is one of 3 assay components measured in the CCTE_Deisenroth_H295R-HTRF_384WELL assay (2 hormones and 1 viability components). It is designed to make measurements of adenosine triphosphate (ATP), a form of viability reporter, as detected with luminescence intensity signals by CellTiter-Glo 2.0 cytotoxicity assay technology.This assay endpoint, CCTE_Deisenroth_H295R-HTRF_384WELL_CTOX, was analyzed in the positive fitting direction relative to DMSO as the negative control and baseline of activity. Using a type of viability reporter, loss-of-signal activity using CellTiter-Glo 2.0 technology was used to understand viability in the H295R cell line at 48hr of chemical exposure. To generalize the intended target to other relatable targets, this assay endpoint is annotated to the cell cycle intended target family, where the subfamily is cytotoxicity
# as §1, with “specifications (EPA 2011, OECD 2011).” for “specifications7,13.”
row,Compound,outcome
1,Clc1ccccc1C(c1ccccc1)(c1ccccc1)n1ccnc1,inactive
2,CCCCOC(=O)c1ccc(O)cc1,inactive
3,CC(=O)N1CCN(c2ccc(OC[C@H]3CO[C@](Cn4ccnc4)(c4ccc(Cl)cc4Cl)O3)cc2)CC1,inactive
4,O=c1c(-c2ccc(O)cc2)coc2cc(O)cc(O)c12,inactive
